Rows were chosen to be rich in hits. Some 17% of all compounds tested hit in one or more screens of this group.
TGFb inhibitor – TGF-b pathway inhibition. HepG2 CAGA-GFP TGF-b/SMAD3 reporter, GFP fluorescence, 18 h; TGF-beta stimulated, 500 pg/mL final. Potency, µM (highest dose often 46.1 µM), for inactives: top-dose activity, negative = inhibition, most hits filed as inhibitors. actives 1.2% (n = 410,000). AID 588855; further: on the % scale 0 is the no-effect control and ±100 the full control effect; nearly all actives have a fitted effect of over 65% in size
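Cell-based qHTS in HEPG2 carrying a CAGA-GFP Smad reporter; compounds added before 500 pg/mL final TGF-beta, 18 h incubation at 37 degrees C, GFP fluorescence quantified per cell by imaging cytometry.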
TDP1 cell CPT – DT40-hTDP1 cell growth loss with CPT; chicken DT40 Tdp1-/-;hTDP1 cells + 20 nM CPT, ATP luminescence, 48 h; Potency, µM (doses to about 46.2 µM), inactives show at the top dose activity change, negative = growth inhibition, most hits filed as inhibitors; actives 12% (n = 420,000); further: on the % scale 0 is the no-effect control and ±100 the full control effect; nearly all actives have a fitted effect of over 55% in size
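Chicken DT40 Tdp1-/- cells stably complemented with human TDP1 were seeded at 400 cells/well in medium containing 20 nM camptothecin, exposed to pin-transferred compounds, and grown at 37 °C for at least 48 hr. Viability was read as ATP luminescence.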
TDP1 cell noCPT – qHTS for Inhibitors of human tyrosyl-DNA phosphodiesterase 1 (TDP1): qHTS in cells in absence of CPT; DT40 Tdp1-/- hTDP1 cells, no CPT, ATP luminescence, 48 h; Potency, µM (highest dose often 46.2 µM), without a hit: at the top dose activity change, negative = growth inhibition, usual class: inhibitors; actives 15% (n = 420,000); AID 686978, 2013; further: on the % scale 0 is the no-effect control and ±100 the full control effect; nearly all actives have a fitted effect of over 55% in size
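Growth of hTDP1-complemented DT40 Tdp1-knockout cells is measured by ATP luminescence after at least 48 hr compound exposure at 37 °C, with DMSO substituting for the 20 nM CPT used in the parallel screen.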
HT1080 IDH1KD tx – HT-1080 IDH1 knockdown cell toxicity (counter line) | Potency, µM (titrated, usually from 46.1 µM), for inactives: at the highest dose activity, negative = toxicity, hits mostly cytotoxic | HT-1080 IDH1 knockdown viability, ATP luminescence, 48 h | actives 2% (n = 360,000);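 further: 0% = DMSO wells and -100% = cell-free medium wells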
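HT-1080-IDH1KD cells (IDH1 knocked down), 750/well in RPMI with 5% FBS, treated with compound 48 h at 37 degrees C. Viability by CellTiter-Glo luminescence, normalised to DMSO and no-cell wells; concentration-response curves classed.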
HT1080NT lethal – kills 2HG-producing HT-1080-NT fibrosarcoma cells; Potency, µM (top dose mostly 46.1 µM), inactives show at the highest dose activity, negative = less viability, most hits filed as cytotoxic; actives 1.6% (n = 360,000); AID 686970; HT-1080-NT fibrosarcoma viability, CellTiter-Glo ATP luminescence, 48 h;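 further: NT is the 2HG producing partner of a matched IDH1 knockdown line; 0% = DMSO-treated cells and -100% = media-only wells without cells; nearly all actives have a fitted effect of over 55% in size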
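Compounds were tested in concentration-response format on HT-1080-NT cells for 48 hours at 37 degrees C. Cell viability came from CellTiter-Glo luminescence; curves were classified by r2, response magnitude and activity.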
HepG2 viability – counter-screen for TGF-b inhibitors: cytotoxicity in HepG2 cells. HepG2 CAGA-GFP viability, ATP luminescence, 18 h. Potency, µM (top dose mostly 46.1 µM), without a hit: at the highest dose activity change, negative = cytotoxicity, most hits filed as cytotoxic. actives 0.76% (n = 410,000). AID 588856
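HepG2 CAGA-GFP cells (1000/well, DMEM with 1% FBS) received compound, then TGF-beta at 500 pg/mL final, and were incubated 18 hours at 37 degrees C. Viability was read by CellTiter-Glo luminescence. Media-only wells were set as complete cell-killing and DMSO as no toxicity.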
* marks the source's active call; other numbers are inactive results; u = inconclusive; x = no result given; ! = a repeat was not active; [ ] = remark or other dose. The call rests on the fitted dose curve; in most records, active means well fitted curve in the direction sought with a large enough effect; inconclusive means small, poorly fitted or top-dose-only effect, or another doubt; inactive means no such curve, though single readings can be large; an effect the other way counts as inactive or inconclusive. Potency means the concentration at half of the fitted maximal effect.

SMILES	TGFb inhibitor	TDP1 cell CPT	TDP1 cell noCPT	HT1080 IDH1KD tx	HT1080NT lethal	HepG2 viability
COc1ccc(/C=C/C(=O)c2cc(F)ccc2OC(=O)c2ccccc2C)cc1OC	u	0.92µM*	1.03µM*	3.26µM*	1.3µM*	-77.2%
O=C(OCC(=O)c1ccc(Cl)s1)c1ccc(CO)cc1	-15.3%	-2.4%	0.5%	14.2%	5.7%	-1.0%
CCc1nnc(NC(=O)c2cc(Cl)ccn2)s1	-18.6%	2.91µM*	2.59µM*	u	-27.7%	-19.3%
COc1ccc(C(=O)c2cn(Cc3ccc(F)cc3)c3c(F)cc(F)cc3c2=O)cc1	21.1%	u	23.1µM*	x	x	-2.6%
COc1ccc(OCC(=O)NCCCCCCNC(=O)COc2ccc(OC)cc2)cc1	-0.5%	-19.2%	-15.0%	13.8%	0.4%	-5.6%
Cc1cccc2c1NC(=O)C2(c1ccc(O)cc1)c1ccc(O)cc1	14.4%	-3.8%	-5.8%	0.0082µM*	0.0082µM*	-1.2%
C=CCN(c1ccccc1)S(=O)(=O)c1cccc(C(=O)Nc2ccncc2)c1	-23.0%	23.1µM*	20.6µM*	-16.3%	u	-17.9%
CCc1nnc(NC(=O)C2Cc3ccccc3CN2S(=O)(=O)c2cccs2)s1 (centres undefined)	0.6%	-30.0%	u	-0.4%	-7.0%	-5.9%
COc1ccccc1/C=C/C=N/NC(=O)c1cc(-c2ccco2)[nH]n1	33.2%	u	18.4µM*	u	-29.4%	10.5%
CCc1ccc2[nH]c(=O)c(CN(Cc3ccccc3OC)C(=O)Nc3ccccc3OC)cc2c1	-14.8%	18.4µM*	23.1µM*	-15.7%	1.0%[9.24 µM]	-21.5%
CCCCOCCCNC(=O)c1ccc([N+](=O)[O-])c(C)c1	-24.7%	-21.0%	-20.9%	3.5%	4.5%	1.2%
CCc1nc2ccccc2c(C(=O)OCC(=O)NCc2ccc3c(c2)OCO3)c1C	u	u	18.4µM*	-21.4%	-29.5%	-9.0%
COc1cc(CNc2ccc(O)cc2)cc(Br)c1OCc1ccccc1F	u	16.4µM*	u	u	u	-39.0%
Cc1cccc(C)c1N1CCN(S(=O)(=O)c2ccc(F)cc2)CC1	-12.4%	u	16.4µM*	0.3%	-0.7%	19.2%
CCCN1CCC(=O)N(C(CSc2ccc(Br)cc2)c2ccccc2)CC1 (centres undefined)	-8.8%	x	x	x	x	1.0%
CCNC(=O)c1cc2c(c(-c3cccc(-c4cccc(C(=O)N(C)C)c4)c3)n1)[C@H](CCO)N(S(=O)C(C)(C)C)C2 (some centres undefined)	-25.6%	-5.0%	u	3.2%	1.3%	-18.4%
CC1=CC(C)(C)N(C(=O)c2ccccc2)c2ccc(C)cc21	-21.0%	14.6µM*	23.1µM*	-4.8%	-0.7%	-16.6%
COc1ccc(CCNC(=O)Cn2cc(C(=O)c3ccc(F)cc3)c(=O)c3ccc(C)nc32)cc1OC	1.4%	-24.4%	u	x	x	-25.0%
Cc1nc(-c2ccc(C(=O)Nc3ccccc3F)cc2)cs1	2.5%	-18.1%	u	20.6µM*	11.6µM*	-61.1%
COc1cccc(-c2nnc3sc(CN4CCCCC4)cn23)c1	-12.9%	1.16µM*	1.3µM*	x	x	-16.5%
Cc1nnc(NC(=O)c2oc3ccccc3c2C)s1	0.0%	u	-1.3%	0.7%	11.1%	-9.4%
COCCNC(=S)N/N=C(\C)c1ccc(Cl)c(Cl)c1Cl	u	4.11µM*	4.61µM*	-8.7%	0.0%	8.1%
COc1ccc(C(=O)Cn2nnc(-c3ccccc3NC(=O)C3CC3)n2)cc1	-5.9%	18.4µM*	16.4µM*	-4.4%	-1.2%	-6.1%
Cc1cc(C)cc(NC(=O)CCc2nnc3n(CC(C)C)c(=O)c4ccccc4n23)c1	-7.5%	-19.3%	-24.0%	x	x	-4.2%
Cc1cc(N=NC(=O)c2ccccc2O)c2ccccc2c1O	-27.3%	16.4µM*	18.4µM*	u	u	-12.5%
SMILES	TGFb inhibitor	TDP1 cell CPT	TDP1 cell noCPT	HT1080 IDH1KD tx	HT1080NT lethal	HepG2 viability
CCCCNC(=O)C(NC(=O)c1cccnc1OC)C(=O)c1ccccc1 (centres undefined)	x	-12.3%	-6.4%	12.5%	10.2%	x
Cc1ccc(C)c(Cn2c(=O)cc(C(F)(F)F)c3c(C)nn(C)c32)c1	3.9%	-12.2%	-21.8%	x	x	-13.6%
O=C(N/N=C/C1CC=CCC1)c1cc(-c2cccnc2)nc2ccccc12 (centres undefined)	-1.6%	-2.2%	3.3%	-25.3%	-26.4%	-17.2%
CC(C)(C)c1ccc(S(=O)(=O)N2CCN(C(=O)C3=COCCO3)CC2)cc1	-20.1%	29.1µM*	u	-1.9%	-2.9%[9.24 µM]	-5.2%
COc1cccc(NC(=O)CN(C)C(=O)/C=C/c2cn(-c3ccccc3)nc2-c2ccc(OC)c(OC)c2)c1	-16.1%	u	18.4µM*	-6.5%	-8.7%	-15.3%
C=C(C)c1ccccc1	-0.3%	10.6%	-12.5%	15.0%	u	7.8%
CCOc1cccc(-c2cc(C(=O)N/N=C/c3ccc(OC)c(CN4CCOCC4)c3)c3ccccc3n2)c1	0.0%	18.4µM*	16.4µM*	u	u	-45.0%
Cn1cnnc1Sc1ccc(C(=O)OCC(=O)Nc2ccccc2)cc1[N+](=O)[O-]	-1.8%	-28.6%	11.8%	-0.4%	7.6%	2.2%
O=C(Nc1ccccc1[N+](=O)[O-])c1csnn1	-5.2%	-1.4%	1.2%	x	x	-12.5%
O=C(COC(=O)/C=C/c1ccc(OC(F)F)cc1)NC1CCCCCCC1	5.7%	-18.5%	-20.3%	-1.4%	4.1%	17.6%
CCOC(=O)C1=C(O)C(=O)NC(c2ccccc2)=C(OCC)C1	0.0%	-2.8%	-2.2%	3.8%	4.6%	-8.9%
CCCCC(c1nnnn1CC1CCCO1)N1CCN(c2cccc(C)c2C)CC1 (centres undefined)	3.5%	u	16.4µM*	-15.8%	-15.7%	43.8%
Cc1cccc(C(=O)Nc2ccc3oc(-c4ccncc4)nc3c2)c1	-11.2%	20.6µM*	11.6µM*	x	x	-12.4%
COc1ccc(NC(=O)CSc2nc(-c3ccc(OC)c(OC)c3)[nH]c2-c2ccc(C)cc2)cc1	u	5.8µM*	u	x	x	-37.1%
COc1ccccc1C(=O)Nc1nnc(CCc2ccccc2)s1	-9.1%	u	u	6.51µM*	7.31µM*	-3.4%
Cc1ccn(CCNC(=O)C2CCC(=O)N(Cc3ccc(Cl)cc3)C2)n1 (centres undefined)	-8.0%	1.7%	2.9%	-2.5%	-1.3%	-10.9%
C/C(=N\NC(=O)Cn1c(C)nc2ccccc21)c1cccs1	-3.3%	14.6µM*	20.6µM*	-25.5%	u	-3.7%
Cc1ccccc1C(=O)N1CCC(C(=O)Nc2ccc(S(=O)(=O)N3C(C)CCCC3C)cc2)CC1 (centres undefined)	u	11.6µM*	10.3µM*	u	-0.8%[9.24 µM]	-21.9%
